The whole screen tested about 220,000 compounds, of which about 3,300 (1.5%) were called active.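 How the source made its calls: active means compounds that cut the protein-peptide binding signal by more than 50% relative to plate controls in a single-dose test; inactive means the rest.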 Shown is part of a subset that was picked to be rich in actives.
These compounds were tested against Induced myeloid leukemia cell differentiation protein Mcl-1 (Homo sapiens) (UniProt Q07820) (assay: Mcl-1/Noxa binding inhibitors, primary screen, biochemical, TR-FRET, 1536-well (AID 1022;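 further: His-tagged Mcl-1 with rhodamine Noxa BH3 peptide and terbium anti-His antibody; 0% = Mcl-1 plus Noxa peptide wells and 100% = peptide-only wells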)). Conditions: TR-FRET Mcl-1/Noxa peptide binding, 2 h; at 21.7 µM; stronger effect = higher value.
Sequence of Induced myeloid leukemia cell differentiation protein Mcl-1 (Homo sapiens) (Q07820 whole entry, looked up): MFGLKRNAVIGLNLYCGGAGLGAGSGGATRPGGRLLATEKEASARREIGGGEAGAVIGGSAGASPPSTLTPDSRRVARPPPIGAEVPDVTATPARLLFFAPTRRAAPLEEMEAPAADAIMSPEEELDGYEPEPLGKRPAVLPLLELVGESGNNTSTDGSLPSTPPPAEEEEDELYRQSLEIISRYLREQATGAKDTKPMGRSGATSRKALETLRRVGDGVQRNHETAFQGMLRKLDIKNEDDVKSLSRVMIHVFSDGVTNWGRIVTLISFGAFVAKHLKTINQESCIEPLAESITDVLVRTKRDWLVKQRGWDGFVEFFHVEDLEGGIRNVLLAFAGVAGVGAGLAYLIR

inhibition, active:
CN=c1scc(-c2cc(OC)ccc2OC)n1/N=C/c1c(C)[nH]c2ccccc12 56.7%
Cc1cc(C(=O)NNC(=O)c2cccc(S(=O)(=O)N3CCOCC3)c2)c2ccccc2n1 63.2%
COc1cc(OC)c(-n2cc(-c3ccc(Cl)cc3)[nH]c2=O)cc1Cl 55.4%
COc1cc(/C=N\Nc2nc(-c3cccs3)c(NC(C)=O)s2)ccc1O 95.2%
O=c1[nH]c2ccccc2n2c(-c3ccccc3)nnc12 101%
CCC1=C/C(=C\c2ccc3c(c2)OCO3)C(=O)S1 55.4%
N#Cc1ccccc1CN1C(=O)S/C(=C/c2cccn2-c2cccc(C(=O)O)c2)C1=O 66.4%
NNC(=O)c1oc2nc(-c3ccccc3)cc(-c3ccco3)c2c1N 72.9%
Cc1ccc(NS(=O)(=O)c2ccc(N/N=C/c3ccccc3OCC(=O)O)c([N+](=O)[O-])c2)c(C)c1 56.7%
COc1ccc(NC(=O)/C(C#N)=C\c2cc(OC)c(OCc3ccc(C(=O)O)cc3)cc2Br)cc1 61.8%
COc1cccc2c(C)c(C(=O)O)[nH]c12 83.1%
COc1ccc(OC)c(Nc2nc(-c3ccc(O)c(O)c3)cs2)c1 69.2%

inhibition, inactive:
CCCCCCCC(=O)OC(CN1CCCCCC1)CN1CCCC1=O (configuration not stated) -0.02%
Cc1cccc(NC(=O)CSc2nnc(CCNC(=O)OC(C)(C)C)o2)c1C -10.6%
c1ccc2sc(NN=C3CCCC3)nc2c1 5.28%
CC(NC(=O)C(=O)Nc1nccs1)c1ccccc1 (configuration not stated) -15.7%
CN1CCN(C2=NCCO2)CC1 3.88%
CC(C)(C)C(=O)CSc1nc2ccccc2o1 8.46%
O=C(NC1CCCCC1)N1CCc2[nH]c3ccccc3c2C1 -13%
CCc1nnc(NC(=O)/C=C/c2ccc(C)o2)s1 19.4%
C=CCSC(CC)(CC)C(N)=O -9.07%
Cc1cc(C(=O)NNS(=O)(=O)c2ccccc2C(F)(F)F)nn1C(C)(C)C -0.45%
COc1ccc(CN2CCOC2=O)cc1OC 6.85%
O=C(Nc1ccc(S(=O)(=O)Nc2nccs2)cc1)c1cc(=O)[nH]c2ccccc12 38.3%
CCOC(=O)/C=C/CN(C(=O)OC(C)(C)C)S(=O)(=O)N1CC=CC1 -18%
CC(C)(C)NC(=O)NCc1ccco1 8.79%
Cc1ccc(/C=N/NC(=O)CN2CCN(Cc3ccccc3)CC2)s1 14.9%
COC(=O)c1nc(NC(=O)c2ccc(F)cc2)n[nH]1 -6.78%
Cc1cc(=O)[nH]c(=S)[nH]1 4.28%
Cc1ccc(OS(=O)(=O)c2ccc(-c3csc(C)n3)s2)c(C)c1 10.9%
O=C(Nc1cccc(C(F)(F)F)c1)c1cnccn1 3.57%
Cc1ccccc1N1CCN(Cc2nc(Cc3ccccc3F)no2)CC1 9.66%
CN(C)c1ccc(/C=C/C(=O)c2ccc(O)cc2)cc1[N+](=O)[O-] 20.5%
COc1ccc(-c2csc(Nc3ccccn3)n2)cc1 19.1%
COc1cc(C(=S)NC2CCCCC2)ccc1O 14.7%
CCN1C(=O)/C(=c2\s/c(=C3\Sc4ccccc4N3C)c(=O)n2C)N(C)C1=S 46.4%
Cc1ccc(C2Nc3ccccc3C(=O)N2CCN2CCNC2=O)cc1 (configuration not stated) -12.9%
Cc1ccc(/C=N/NC(=S)Nc2cccc(S(=O)(=O)N(C)C)c2)o1 -90.2%
O=C(NCc1ccccn1)c1cc(-c2ccccc2Cl)on1 8.56%
CNC1(c2nnnn2-c2c(C)cccc2C)CCOC(C)(C)C1 (configuration not stated) -14.2%
CC(=O)c1c(C)[nH]c(=S)c(C#N)c1-c1ccc(F)cc1 -4.64%
O=C(NCc1ccco1)c1nc(-c2ccccc2)n(-c2ccccc2)n1 -7.46%
O=[N+]([O-])c1ccc(N=Cc2c(O)ccc3ccccc23)cc1 -1.02%
COc1ccc(N2C(=O)C3C(C2=O)C(C(=O)c2ccccc2)N2CCCC32)cc1 (configuration not stated) 2.44%
Cn1nc(C(F)(F)F)cc1-c1ccc(/C=C(\C#N)C(=O)c2cccc(C(F)(F)F)c2)s1 8.47%
Cc1c(-c2cccc(Cl)c2)nc2ccccc2c1C(=O)OCC(=O)N(C)C1CCS(=O)(=O)C1 (configuration not stated) 13.3%
O=C(N/N=C/c1ccccn1)c1cccnc1 -27.9%
CCc1nnc(NC(=O)c2cccc(S(=O)(=O)N(C)c3ccc(OC)cc3)c2)s1 10.9%
C/C=C(\C)C(=O)N1CC2(CC(c3cccc(NC(=O)CCCCC)c3)=NO2)C[C@@H]1C(N)=O (some centres not stated) -15.7%
COc1ccc(OC)c(Nc2nc3ccccc3n3cnnc23)c1 16.9%
Cc1nc(-c2ccc(Cl)cc2)sc1C(=O)NN -14.8%
O=C(NNC(=S)Nc1ccccc1)c1cccc(S(=O)(=O)N2CCOCC2)c1 1.14%
N#CCC(=O)N/N=C/c1cn(Cc2ccc3ccccc3c2)c2ccccc12 27.9%
COc1ccc(S(=O)(=O)Nc2ccc(O)c(Sc3nc4ccccc4s3)c2)cc1 21.8%
COc1ccc(NC(=S)Nc2ccccc2Cl)cn1 16.9%
CN1CCN(c2ccc(S(=O)(=O)Nc3ccccc3)cc2[N+](=O)[O-])CC1 -7.35%
Cc1nn(CC(=O)Nc2ccc(C#N)cc2)c(C)c1[N+](=O)[O-] -6.04%
COc1ccc(C(=O)OCC(=O)c2ccc(C)c(S(=O)(=O)N3CCOCC3)c2)cc1OC -9.99%
O=C(CN1CCN(c2ccc(O)cc2)CC1)Nc1cc(S(=O)(=O)N2CCOCC2)ccc1Cl 49.8%
COc1ccc(CCNC(=O)C(Sc2ccccn2)c2ccccc2)cc1OC (configuration not stated) -11.6%
O=S(=O)(c1cccc(-c2nnc3n2CCCCC3)c1)N1CCOCC1 3.07%
C/C=C\C=C\C(=O)N1CC2(CC(c3cccc(NC(=O)/C(C)=C\C)c3)=NO2)C[C@H]1C(N)=O (some centres not stated) -3.38%

Reference: PubChem BioAssay AID1022 (Emory University Molecular Libraries Screening Center, 2008)
